Source: PubChem BioAssay (NCATS)
Where “and” joins values, the source holds several entries; their conditions need not be identical. Equal values may be shown once. Records with an inconclusive call do not appear. Calls of active or inactive are those of the source. Unless noted, the call rests on the fitted dose curve; in most records, active means well fitted curve in the direction sought with a large enough effect; inconclusive means small, poorly fitted or top-dose-only effect, or another doubt; inactive means no such curve, though single readings can be large; an effect the other way counts as inactive or inconclusive.

Assays:
[1] = Primary qHTS for small molecule stabilizers of the endoplasmic reticulum resident proteome: Secreted ER Calcium Modulated Protein (SERCaMP) assay (AID 1508630); further: on the % scale 0 is the no-effect control and ±100 the full control effect
Procedure, shortened: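 The SH-SY5Y reporter protocol was run at 3 concentrations up to 38.3 uM (primary) or 11 concentrations (follow-up): 16 h compound, 100 nM thapsigargin for 4 h, then extracellular luciferase luminescence.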

[2] = Primary qHTS for inhibitors of nuclear receptor binding SET domain protein 2 (NSD2) in an isogenic RCH-ACV NSD2 p.E1099K mutant (9B) (AID 1645876); further: nearly all actives have a fitted effect of over 70% in size; further: potency means the concentration at half of the fitted maximal effect
[3] = target: Catechol O-methyltransferase (Homo sapiens) (UniProt P21964); assay: Confirmatory Screen for Target Class Profiling of Small Molecule Inhibitors of Methyltransferases (AID 1745852; calls by dose curve; further: potency means the concentration at half of the fitted maximal effect; on activity change, negative = inhibition: on the % scale 0 is the no-effect control and ±100 the full control effect); settings: MTase-Glo luminescence, SAH detection, recombinant enzyme; measured here: COMT max response; stronger effect = lower value
Sequence of Catechol O-methyltransferase (Homo sapiens) (P21964 whole entry, looked up): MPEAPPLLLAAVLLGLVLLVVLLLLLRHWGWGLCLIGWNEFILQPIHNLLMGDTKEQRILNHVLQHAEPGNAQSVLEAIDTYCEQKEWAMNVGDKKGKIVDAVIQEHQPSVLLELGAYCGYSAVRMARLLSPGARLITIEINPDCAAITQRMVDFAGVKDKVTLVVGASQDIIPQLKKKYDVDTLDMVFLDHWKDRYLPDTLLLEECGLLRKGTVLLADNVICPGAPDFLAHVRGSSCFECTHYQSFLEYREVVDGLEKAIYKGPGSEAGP

[4] = target: Guanidinoacetate N-methyltransferase (Homo sapiens) (UniProt Q14353); assay: as above; settings: MTase-Glo luminescence, SAH detection, recombinant enzyme; activity change, negative = inhibition: at 57.3 µM (top of the series) unless noted
[5] = target: Cytochrome P450 2D6 (Homo sapiens) (UniProt P10635); assay: Cytochrome P450 family 2 subfamily D member 6 (CYP2D6) small molecule antagonists: luciferase biochemical (cell-free) qHTS assay (AID 1645840; active means well fitted curve in the direction sought with a large enough effect in the repeat runs; an effect the other way counts as inactive or inconclusive; further: nearly all actives have a fitted effect of over 55% in size; further: potency means the concentration at half of the fitted maximal effect; on activity change, negative = inhibition: on the % scale 0 is the no-effect control and ±100 the full control effect)
Sequence of Cytochrome P450 2D6 (Homo sapiens) (P10635 whole entry, looked up): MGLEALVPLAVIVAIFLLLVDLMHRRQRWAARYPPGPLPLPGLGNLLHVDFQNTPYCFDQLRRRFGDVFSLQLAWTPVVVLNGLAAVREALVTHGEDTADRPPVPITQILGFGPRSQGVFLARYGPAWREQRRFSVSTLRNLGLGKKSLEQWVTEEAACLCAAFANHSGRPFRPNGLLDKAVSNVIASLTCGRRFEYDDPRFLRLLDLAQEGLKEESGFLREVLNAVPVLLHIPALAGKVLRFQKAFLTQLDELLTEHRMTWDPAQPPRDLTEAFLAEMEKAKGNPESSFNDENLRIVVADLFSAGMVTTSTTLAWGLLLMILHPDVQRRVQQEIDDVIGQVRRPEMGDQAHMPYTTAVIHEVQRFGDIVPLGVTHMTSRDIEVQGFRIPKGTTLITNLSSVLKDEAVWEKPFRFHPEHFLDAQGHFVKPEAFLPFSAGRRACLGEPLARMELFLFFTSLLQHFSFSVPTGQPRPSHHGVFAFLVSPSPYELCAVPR
Procedure, shortened: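 P450-Glo CYP2D6 system: proluciferin substrate converted by enzyme to luciferin, read by luminescence proportional to activity. Enzyme-substrate mix with compound 10 min at room temperature, then NADPH regeneration 1 h before detection reagent.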

[6] = target: Cytochrome P450 2C9 (Homo sapiens) (UniProt P11712); assay: Cytochrome P450 family 2 subfamily C member 9 (CYP2C9) small molecule antagonists: luciferase biochemical (cell-free) qHTS assay (AID 1645842; active means well fitted curve in the direction sought with a large enough effect in the repeat runs; an effect the other way counts as inactive or inconclusive; further: nearly all actives have a fitted effect of over 55% in size; further: potency means the concentration at half of the fitted maximal effect; on activity change, negative = inhibition: on the % scale 0 is the no-effect control and ±100 the full control effect)
Sequence of Cytochrome P450 2C9 (Homo sapiens) (P11712 whole entry, looked up): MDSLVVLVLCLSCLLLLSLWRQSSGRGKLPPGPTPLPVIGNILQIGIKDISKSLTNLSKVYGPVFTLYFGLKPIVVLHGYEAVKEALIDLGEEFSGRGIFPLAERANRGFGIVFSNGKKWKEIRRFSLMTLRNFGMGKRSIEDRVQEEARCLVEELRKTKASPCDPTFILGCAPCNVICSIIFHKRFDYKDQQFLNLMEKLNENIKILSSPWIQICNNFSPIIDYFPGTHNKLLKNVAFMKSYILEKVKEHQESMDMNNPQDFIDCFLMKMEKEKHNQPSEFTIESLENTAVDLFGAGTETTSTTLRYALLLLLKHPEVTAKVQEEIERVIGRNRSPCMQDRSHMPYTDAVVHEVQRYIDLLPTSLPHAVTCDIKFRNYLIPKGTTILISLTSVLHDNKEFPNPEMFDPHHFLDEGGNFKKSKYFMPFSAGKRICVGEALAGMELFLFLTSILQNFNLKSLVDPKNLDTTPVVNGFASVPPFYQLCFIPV
Procedure, shortened: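 P450-Glo CYP2C9 system: proluciferin substrate with enzyme in mix containing 0.4% BSA, 10 min at room temperature, then NADPH regeneration solution added and incubated 1 h at 37C. Detection reagent stopped reaction; luminescence read after 20 min as RLU.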

[7] = Primary qHTS for inhibitors of nuclear receptor binding SET domain protein 2 (NSD2) in an RCH-ACV wild type WT cells (2C) (AID 1645877); further: nearly all actives have a fitted effect of over 70% in size; further: potency means the concentration at half of the fitted maximal effect
[8] = target: N-terminal Xaa-Pro-Lys N-methyltransferase 1 (Homo sapiens) (UniProt Q9BV86); assay: Confirmatory qHTS for Inhibitors of N-terminal methyltransferase 1 (NTMT1): MTaseGlo Assay (AID 1645874); further: potency means the concentration at half of the fitted maximal effect; nearly all actives have a fitted effect of over 65% in size
Sequence of N-terminal Xaa-Pro-Lys N-methyltransferase 1 (Homo sapiens) (Q9BV86 whole entry, looked up): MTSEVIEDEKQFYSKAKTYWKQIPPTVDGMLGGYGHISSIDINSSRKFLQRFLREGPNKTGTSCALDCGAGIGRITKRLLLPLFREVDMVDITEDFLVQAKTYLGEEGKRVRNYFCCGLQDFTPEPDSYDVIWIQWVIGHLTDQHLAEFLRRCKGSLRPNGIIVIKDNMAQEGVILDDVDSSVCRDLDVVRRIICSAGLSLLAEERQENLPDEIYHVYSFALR
Procedure, shortened: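 Enzyme mix (125 nM NTMT1, 100 uM SAM) + compound, 15 min RT; + 1 uM SPKRIA, 30 min RT, dark; MTase-Glo reagent 30 min, detection solution 30 min; luminescence. % inhibition vs no-enzyme/DMSO controls, 4-parameter Hill fit.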

[9] = A High-Content qHTS Against Drug Library for the Identification of Small Molecules that Inhibit DYT1 Early Onset Primary Dystonia-Associated Cell Pathology (AID 1645839; calls by dose curve; further: potency means the concentration at half of the fitted maximal effect)
Procedure, shortened: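 Induced EGFP-delE TorsinA cells are imaged after 48 h of compound treatment. Punctate fusion-protein distribution gives the %pathology value, while nuclei counts flag toxicity. Wild-type EGFP-hTOR1A cells define the normal pattern.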

Which results are given for `CC[C@@H]1C(=O)N(C)c2cnc(Nc3ccc(C(=O)NC4CCN(C)CC4)cc3OC)nc2N1C1CCCC1`?
Potency [1]: inactive; Potency [2]: 0.0372 µM (active); activity [3]: -18.1%; Potency [4]: 21.7 µM (active)

Which Potency [5] does the source give for `CN(C1CCc2c(c3ccccc3n2CC(=O)O)C1)S(=O)(=O)c1ccc(F)cc1` (configuration not stated) here?
Its Potency is “inactive”.

And the Potency [6]?
Its Potency is 19 µM (active) and 13.5 µM (active).

What about the Potency [2] of the same compound?
Its Potency is “inactive”.

What about the Potency [7] of the same compound?
Its Potency is “inactive”.

For `Cc1cn(-c2cc(NC(=O)c3ccc(C)c(Nc4nccc(-c5cccnc5)n4)c3)cc(C(F)(F)F)c2)cn1`, which Potency [2] is on record?
The Potency was 8.2 µM (active) and 11.8 µM (active).

And the Potency [7]?
The Potency was 5.8 µM (active) and 2.35 µM (active).

For `O=C(O)CCCc1c[nH]c2ccccc12`, which Potency [2] is on record?
The Potency was “inactive”.

And the Potency [7]?
Its Potency is “inactive”.

What does the source list for `CN(C)c1nc(Cc2ccc(NC(=O)c3ccc4ccccc4c3)cc2)nc(Cl)c1CC(=O)O`?
Potency [5]: inactive; Potency [2]: inactive; Potency [7]: inactive

For `Fc1cc(-c2cccc3ncc(-c4cnn(C5CCNCC5)c4)nc23)cc(F)c1CN1CCOCC1`, which Potency [8] is on record?
Its Potency is 39.8 µM (active).

With `O=C(NC1CCNCC1)c1[nH]ncc1NC(=O)c1c(Cl)cccc1Cl` as the compound, how does the Potency [2] read?
Its Potency is 0.662 µM (active).

And the Potency [7]?
The Potency was 0.59 µM (active).

For `CCCCCN(CCC12CC3CC(CC(C3)C1)C2)C(=O)NCCCc1ccncc1`, which Potency [7] is on record?
The Potency was 16.3 µM (active).

Which Potency [1] does the source give for `CCn1nnc2c(N3CCOCC3)nc(-c3ccc(NC(=O)Nc4ccc(C(=O)N5CCN(C)CC5)cc4)cc3)nc21` here?
The Potency was “inactive”.

And the Potency [2]?
Its Potency is 18.3 nM (active) and 41.7 nM (active).

What about the Potency [7] of the same compound?
The Potency was 46.1 nM (active) and 59 nM (active).

And the activity [3]?
The activity was -6.26%.

And the activity change, negative = inhibition [4]?
The activity change, negative = inhibition was 0%.

With `CC(C)c1ccccc1Cc1cc(C(=O)Nc2ccc(S(=O)(=O)c3ccccc3C(C)(C)C)cc2)c(O)c(O)c1O` as the compound, how does the Potency [2] read?
Its Potency is 13.2 µM (active).

Which Potency [1] does the source give for `CCc1cc2c(cc1N1CCC(N3CCOCC3)CC1)C(C)(C)c1[nH]c3cc(C#N)ccc3c1C2=O` here?
Its Potency is “inactive”.

And the Potency [7]?
The Potency was 1.42 µM (active).

Which Potency [1] does the source give for `NC(=O)Nc1cc(-c2cccc(F)c2)sc1C(=O)N[C@H]1CCCNC1` here?
The Potency was “inactive”.

What about the Potency [2] of the same compound?
The Potency was 81.7 nM (active) and 74.2 nM (active).

And the Potency [7]?
The Potency was 81.7 nM (active) and 74.2 nM (active).

What does the source list for `CCOC(=O)C1=C(C)NC2=C(C(=O)CC(C)(C)C2)C1c1ccc(-c2ccccc2)cc1` (configuration not stated)?
Potency [5]: inactive; Potency [6]: 2.68 µM (active)

With `COc1ccc(OC)c(-c2nnc3ccc(-c4ccc(OC)c(O[C@@H]5CCOC5)c4)nn23)c1` as the compound, how does the Potency [2] read?
The Potency was 3.72 µM (active).

And the Potency [7]?
The Potency was 2.95 µM (active).

Which results are given for `CC(=O)Nc1nc(C)c(-c2ccc(Cl)c(S(=O)(=O)NCCO)c2)s1`?
Potency [2]: 1.32 µM (active); Potency [7]: 1.32 µM (active)

For `Nc1cccc(-c2cc3c(Oc4cccc(O)c4)ncnc3[nH]2)c1`, which Potency [1] is on record?
The Potency was “inactive”.

And the Potency [2]?
The Potency was 1.15 µM (active) and 1.05 µM (active).

And the activity [3]?
Its activity is -47.2%.

And the Potency [4]?
The Potency was 30.4 µM (active).

For `Cc1ccc(C(N)=O)cc1Nc1nccc(-c2cn(C(C)C)c3cnccc23)n1`, which Potency [1] is on record?
Its Potency is “inactive”.

And the Potency [2]?
Its Potency is 3.32 µM (active).

What about the Potency [7] of the same compound?
Its Potency is 1.66 µM (active).

And the activity [3]?
The activity was -56.6%.

And the Potency [4]?
The Potency was 27.1 µM (active).

With `C1Cc2[nH]nc(-c3nn[nH]n3)c2C1` as the compound, how does the Potency [5] read?
Its Potency is “inactive”.

And the Potency [6]?
The Potency was “inactive”.

And the Potency [2]?
The Potency was “inactive”.

Which Potency [2] does the source give for `O=C(NCCS(=O)(=O)c1ccc(C(F)(F)F)cn1)c1ccc(Cl)cc1` here?
Its Potency is “inactive”.

What about the Potency [7] of the same compound?
The Potency was “inactive”.

With `COCCOc1ccc2c(c1)ncn2-c1ccc2cccc(N3CCC(N)CC3)c2n1` as the compound, how does the Potency [1] read?
Its Potency is “inactive”.

What about the Potency [2] of the same compound?
The Potency was 2.3 µM (active) and 2.09 µM (active).

And the Potency [7]?
Its Potency is 2.3 µM (active) and 2.35 µM (active).

And the activity [3]?
Its activity is -17.6%.

And the Potency [4]?
The Potency was 48.2 µM (active).

For `Cc1ccc(S(=O)(=O)Nc2cc(Cl)ccc2C(=O)Nc2nc(-c3ccccc3)cs2)cc1`, which Potency [2] is on record?
The Potency was “inactive”.

And the Potency [7]?
The Potency was “inactive”.

With `CN(C)CCCN=c1c2ccccc2n(C)c2[nH]c(=O)n(C)c(=O)c12` as the compound, how does the Potency [2] read?
Its Potency is 13.2 µM (active).

What about the Potency [7] of the same compound?
The Potency was 11.8 µM (active).

For `Nc1ncnc2c1c(-c1cnc3[nH]ccc3c1)nn2C1CCCC1`, which Potency [5] is on record?
Its Potency is “inactive”.

And the Potency [6]?
Its Potency is 0.425 µM (active).

And the Potency [2]?
The Potency was 365 nM (active) and 417 nM (active).

And the Potency [7]?
Its Potency is 365 nM (active) and 417 nM (active).

And the activity [3]?
Its activity is -9.35%.

What about the activity change, negative = inhibition [4] of the same compound?
Its activity change, negative = inhibition is 0.397%.

With `Cc1cc(Nc2cc(N3CCN(C)CC3)nc(Sc3ccc(NC(=O)C4CC4)cc3)n2)n[nH]1` as the compound, how does the Potency [1] read?
Its Potency is “inactive”.

What about the Potency [2] of the same compound?
The Potency was 0.296 µM (active).

And the Potency [7]?
The Potency was 0.0468 µM (active).

What about the activity [3] of the same compound?
Its activity is -3.34%.

And the activity change, negative = inhibition [4]?
Its activity change, negative = inhibition is -2.28%.

What does the source list for `Cc1c(C)n(Cc2ccc(-c3ccccc3C(=O)O)cc2)c2ccc(C(=O)N[C@@H](C)c3ccc([N+](=O)[O-])cc3)cc12`?
Potency [6]: 15.1 µM (active); activity [3]: -7.34%; activity change, negative = inhibition [4]: -10.2%

What does the source list for `O=C(CCCCCCC(=O)Nc1ccc([C@H]2O[C@@H](CSc3nc(-c4ccccc4)c(-c4ccccc4)o3)C[C@@H](c3ccc(CO)cc3)O2)cc1)NO`?
Potency [2]: 2.58 µM (active) and 4.28 µM (active); Potency [7]: 2.58 µM (active) and 4.28 µM (active)

With `Cc1ccc(NC(=O)C2(c3ccc4c(c3)OC(F)(F)O4)CC2)nc1-c1cccc(C(=O)O)c1` as the compound, how does the Potency [5] read?
Its Potency is “inactive”.

What about the Potency [2] of the same compound?
The Potency was “inactive”.

Which results are given for `Clc1cccc(-n2nnnc2NCc2ccccc2Oc2ccccn2)c1Cl`?
Potency [5]: 5.35 µM (active); Potency [6]: 6.01 µM (active)

What does the source list for `COC(=O)C1=C(C)NC(C)=C(C(=O)OCCN2CCN(C(c3ccccc3)c3ccccc3)CC2)C1c1cccc([N+](=O)[O-])c1` (configuration not stated)?
Potency [9]: 8.91 µM (active); Potency [6]: 1.55 µM (active); Potency [7]: 9.34 µM (active)
